Five compounds from PubChem BioAssay (EPA / NIEHS) can be followed below.

Records with an inconclusive call do not appear. Active and inactive are the calls of the source. Rule for the calls, unless noted: active = hit-call score of the fitted dose curve at least 0.9, where 1 is the maximum; inactive = score below 0.9.

In experiment [1] the target is Paired box protein Pax-6 (Homo sapiens) (UniProt P26367). Description: ATG_Pax6_CIS: Attagene CIS-FACTORIAL HepG2 Assay for human Paired Box 6 (PAX6) (AID 2282956). The conditions noted are these: HepG2 CIS-FACTORIAL PAX6 reporter transcription, RNA readout; actives raise or lower the signal. The essentials:
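Transient MRTU transfection of HepG2 → compound exposure 24 h → TriZol RNA, oligo(dT) RT → PCR, 6-FAM primer extension, HpaI cut → capillary electrophoresis; activity fitted both directions against DMSO.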

The nature of experiment [2]: ATG_PXRE_CIS: Attagene CIS-FACTORIAL HepG2 Assay for human Pregnane X Receptor Element (PXRE) (AID 2282957). The conditions noted are these: HepG2 Attagene CIS-FACTORIAL PXRE reporter, mRNA; actives raise or lower the signal. The method, boiled down: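 Transiently transfected HepG2 cells were dosed and incubated for 24 h. RNA was then isolated, DNase-treated, reverse-transcribed and reporter sequences amplified. Labeled, HpaI-digested fragments were quantified by capillary electrophoresis against DMSO.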

Experiment [3] can be described thus: ATG_PPRE_CIS: Attagene CIS-FACTORIAL HepG2 Assay for human Peroxisome Proliferator-activated Response Element (PPRE) (AID 2282958). The conditions noted are these: HepG2 PPRE cis-element reporter, Attagene transcription factor profiling; actives raise or lower the signal. The method, boiled down:
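Read-out: fluorescent reporter mRNA fragments resolved by capillary electrophoresis after RT-PCR. HepG2 cells carried transiently transfected PPRE-driven cis reporter constructs and were dosed for 24 h; gain or loss of signal fitted relative to DMSO.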

The nature of experiment [4]: ATG_RORE_CIS: Attagene CIS-FACTORIAL HepG2 Assay for human RAR-related Orphan Receptor Element (RORE) (AID 2282959). The conditions noted are these: HepG2 Attagene cis-factorial RORE reporter, mRNA; actives raise or lower the signal. The method, boiled down: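 Readout: fluorescent reporter mRNA by RT-PCR plus capillary electrophoresis, 24 h after dosing transfected HepG2 cells. Endogenous transcription factor activity on a cis promoter element is measured. Gain or loss of signal fitted against DMSO.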

Experiment [5] can be described thus: ATG_Sox_CIS: Attagene CIS-FACTORIAL HepG2 Assay for human SRY-box transcription factor (SOX) (AID 2282960). The conditions noted are these: HepG2 Attagene cis-factorial SOX reporter, mRNA; actives raise or lower the signal. The method, boiled down:
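Read-out: fluorescent RT-PCR products of SOX1-linked reporter transcripts resolved by capillary electrophoresis, fitted bidirectionally against DMSO. Transiently transfected HepG2 cells, 24 h after chemical exposure, endogenous transcription factor activity.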

For experiment [6], the target named is Transcription factor Sp1 (Homo sapiens) (UniProt P08047). The experiment in a line: ATG_Sp1_CIS: Attagene CIS-FACTORIAL HepG2 Assay for human Specificity Protein 1 (Sp1) (AID 2282961). The conditions noted are these: HepG2 Sp1 cis-reporter transcription, actives raise or lower the signal. The essentials:
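Read-out: fluorescence of 6-FAM-labeled, HpaI-digested RT-PCR products separated by capillary electrophoresis. HepG2 cells carried transfected cis-element reporter units and were exposed to chemicals for 24 h; gain or loss of signal fitted relative to DMSO.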

A short description of experiment [7]: ATG_SREBP_CIS: Attagene CIS-FACTORIAL HepG2 Assay for human Sterol Regulatory Element Binding (SREBP) (AID 2282962). The conditions noted are these: HepG2 Attagene cis-factorial SREBP reporter, mRNA; actives raise or lower the signal. The method, boiled down:
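Transfected HepG2 (cis-regulated reporter library, endogenous TFs) → compound 24 h → total RNA → oligo(dT) RT → reporter-specific PCR → FAM primer extension, HpaI cut → CE fluorescence. Fit bidirectional vs DMSO.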

Experiment [8] concerns the target Signal transducer and activator of transcription 3 (Homo sapiens) (UniProt P40763). The experiment in a line: ATG_STAT3_CIS: Attagene CIS-FACTORIAL HepG2 Assay for human Signal Transducer and Activator of Transcription 3 (STAT3) (AID 2282963). The conditions noted are these: HepG2, Attagene cis-factorial STAT3 reporter transcription; actives raise or lower the signal. The essentials:
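After a 24 h compound incubation, total RNA from MRTU-transfected HepG2 cells was converted to cDNA and reporter sequences PCR-amplified, labelled and profiled by capillary electrophoresis. Gain and loss of signal were referenced to DMSO.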

The nature of experiment [9]: ATG_TA_CIS: Attagene CIS-FACTORIAL HepG2 Assay for human TA Basal Promoter (AID 2282964). The conditions noted are these: HepG2 Attagene CIS-factorial TA basal promoter reporter; actives raise or lower the signal. The method, boiled down:
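Fluorescence from labelled RT-PCR reporter fragments, separated by capillary electrophoresis, gives the signal. Cells: HepG2 transiently carrying multiple reporter units, 24 h chemical dosing. Gain or loss relative to DMSO.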

The nature of experiment [10]: ATG_TCF_b_cat_CIS: Attagene CIS-FACTORIAL HepG2 Assay for human T-Cell-Factor with beta-catenin (TCF/b-cat) (AID 2282965). The conditions noted are these: HepG2 TCF/beta-catenin cis-reporter transcription, actives raise or lower the signal. The essentials:
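Measured: reporter mRNA in HepG2 transiently transfected with cis-promoter reporter units, 24 h after chemical addition. Fitting was bidirectional, DMSO as negative control.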

Experiment [11] can be described thus: ATG_TAL_CIS: Attagene CIS-FACTORIAL HepG2 Assay for human TAL Basal Promoter (AID 2282966).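 Note: background control endpoint measuring basal TAL promoter reporter mRNA not a specific factor.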 The conditions noted are these: HepG2 Attagene cis-factorial TAL promoter reporter; actives raise or lower the signal. The method, boiled down:
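Readout: reporter mRNA, fluorescence by CE. System: HepG2, transient multi-reporter transfection, endogenous TF activity. Exposure: 24 h. Analysis: bidirectional, DMSO-normalized; background control.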

Experiment [12] can be described thus: ATG_TGFb_CIS: Attagene CIS-FACTORIAL HepG2 Assay for human Transforming Growth Factor (TGF) (AID 2282967). The conditions noted are these: HepG2 Attagene CIS TGFb reporter, mRNA transcription; actives raise or lower the signal. The essentials: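 Bidirectional fitting relative to DMSO gave the endpoint. Underlying data: reporter mRNA from HepG2 cells carrying transiently transfected cis-regulated reporter constructs, harvested 24 h after dosing and analyzed by RT-PCR and capillary electrophoresis.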

Experiment [13] is described as follows: ATG_VDRE_CIS: Attagene CIS-FACTORIAL HepG2 Assay for human Vitamin D Receptor Element (VDRE) (AID 2282968). The conditions noted are these: HepG2 VDRE cis-reporter transcription, actives raise or lower the signal. The essentials:
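In transiently transfected HepG2 liver cells, gain or loss of reporter mRNA after 24 h exposure is scored relative to DMSO, using fluorescence detection by capillary electrophoresis of RT-PCR products.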

For experiment [14], the target named is X-box-binding protein 1 (Homo sapiens) (UniProt P17861). Description: ATG_Xbp1_CIS: Attagene CIS-FACTORIAL HepG2 Assay for human X-box Binding Protein 1 (XBP1) (AID 2282972). The conditions noted are these: HepG2 XBP1 cis-element reporter, Attagene multiplex; actives raise or lower the signal. The essentials: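 HepG2, transient MRTU transfection (cis-promoter driven), 24 h compound exposure. Total RNA → oligo(dT) RT → PCR → 6-FAM labeling → HpaI cut → CE. Bidirectional fit vs DMSO.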
Sequence of X-box-binding protein 1 (Homo sapiens) (P17861 whole entry, looked up): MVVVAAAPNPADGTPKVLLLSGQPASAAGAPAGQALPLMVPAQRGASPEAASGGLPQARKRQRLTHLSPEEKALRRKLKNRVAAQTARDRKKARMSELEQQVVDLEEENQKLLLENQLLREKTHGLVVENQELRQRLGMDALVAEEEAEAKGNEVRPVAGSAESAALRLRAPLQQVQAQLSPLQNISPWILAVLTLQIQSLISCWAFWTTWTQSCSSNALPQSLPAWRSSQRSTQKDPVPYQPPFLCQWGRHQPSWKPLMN

A short description of experiment [15]: ATG_GAL4_TRANS: Attagene TRANS-FACTORIAL HepG2 Assay for GAL4 (Internal Marker) (AID 2282976; active = hit-call score of the fitted dose curve at least 0.9, where 1 is the maximum). The conditions noted are these: HepG2 Attagene TRANS GAL4 internal marker reporter. The essentials:
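Fluorescence from capillary electrophoresis of labelled RT-PCR products quantifies reporter mRNA induction after 24 h dosing of HepG2 cells carrying transfected GAL4-UAS reporter transcription units. Vehicle DMSO serves as baseline.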

In experiment [16] the target is Estrogen receptor (Homo sapiens) (UniProt P03372). The experiment in a line: ATG_ERa_TRANS: Attagene TRANS-FACTORIAL HepG2 Assay for human Estrogen Receptor alpha (ERa) (AID 2282970; active = hit-call score of the fitted dose curve at least 0.9, where 1 is the maximum). The conditions noted are these: HepG2 Attagene TRANS ERa GAL4 reporter, mRNA. The essentials: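 Transactivation via ERa-Gal4 chimera in HepG2; 24 hour incubation; reporter mRNA detected by fluorescence RT-PCR and capillary electrophoresis.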
Sequence of Estrogen receptor (Homo sapiens) (P03372 whole entry, looked up, the tested form may be a part): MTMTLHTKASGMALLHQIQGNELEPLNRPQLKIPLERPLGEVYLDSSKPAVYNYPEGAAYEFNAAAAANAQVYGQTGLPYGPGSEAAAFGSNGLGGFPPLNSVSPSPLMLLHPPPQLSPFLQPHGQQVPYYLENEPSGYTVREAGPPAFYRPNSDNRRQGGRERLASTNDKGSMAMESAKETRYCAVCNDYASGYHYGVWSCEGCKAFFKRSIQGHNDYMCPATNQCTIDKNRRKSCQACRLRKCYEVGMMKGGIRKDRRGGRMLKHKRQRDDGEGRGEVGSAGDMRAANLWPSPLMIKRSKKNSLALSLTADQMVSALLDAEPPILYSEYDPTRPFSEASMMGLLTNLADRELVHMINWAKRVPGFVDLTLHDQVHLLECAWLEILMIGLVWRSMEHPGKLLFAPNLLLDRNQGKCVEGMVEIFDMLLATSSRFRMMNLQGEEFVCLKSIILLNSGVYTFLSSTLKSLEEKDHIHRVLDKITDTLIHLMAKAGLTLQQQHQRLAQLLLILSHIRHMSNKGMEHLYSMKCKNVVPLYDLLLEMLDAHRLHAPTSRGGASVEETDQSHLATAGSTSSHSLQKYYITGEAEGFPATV

The nature of experiment [17]: ATG_M_19_TRANS: Attagene TRANS-FACTORIAL HepG2 Assay for M19 Transcription Factor (Internal Marker) (AID 2282974; active = hit-call score of the fitted dose curve at least 0.9, where 1 is the maximum). The conditions noted are these: HepG2 Attagene TRANS-FACTORIAL M19 internal marker reporter. The essentials:
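24 h chemical exposure of transiently transfected HepG2 (MRTU library). RNA → oligo(dT) RT → PCR → 6-FAM labelling → HpaI cut → CE fluorescence. Positive-direction fit vs DMSO baseline; background internal-marker readout.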

Sequence of Signal transducer and activator of transcription 3 (Homo sapiens) (P40763 whole entry, looked up): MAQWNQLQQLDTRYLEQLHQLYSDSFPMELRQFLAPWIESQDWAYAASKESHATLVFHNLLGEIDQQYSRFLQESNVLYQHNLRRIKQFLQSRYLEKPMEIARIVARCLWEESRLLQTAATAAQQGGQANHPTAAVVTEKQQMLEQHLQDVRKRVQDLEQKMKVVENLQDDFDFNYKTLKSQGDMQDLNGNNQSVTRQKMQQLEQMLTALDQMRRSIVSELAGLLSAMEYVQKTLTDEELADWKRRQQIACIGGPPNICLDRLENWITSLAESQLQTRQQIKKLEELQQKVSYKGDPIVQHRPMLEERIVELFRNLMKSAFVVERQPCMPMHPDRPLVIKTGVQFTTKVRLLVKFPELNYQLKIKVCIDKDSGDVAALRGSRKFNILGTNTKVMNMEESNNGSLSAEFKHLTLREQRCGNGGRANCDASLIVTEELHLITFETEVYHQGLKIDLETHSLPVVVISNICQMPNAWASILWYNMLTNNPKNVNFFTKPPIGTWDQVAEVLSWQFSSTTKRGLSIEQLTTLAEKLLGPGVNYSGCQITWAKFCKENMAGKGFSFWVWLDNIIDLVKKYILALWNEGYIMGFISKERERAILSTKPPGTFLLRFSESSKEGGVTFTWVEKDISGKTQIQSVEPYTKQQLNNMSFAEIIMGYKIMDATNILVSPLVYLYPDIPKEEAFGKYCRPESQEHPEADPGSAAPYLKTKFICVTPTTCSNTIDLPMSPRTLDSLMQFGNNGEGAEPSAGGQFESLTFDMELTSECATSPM
Sequence of Paired box protein Pax-6 (Homo sapiens) (P26367 whole entry, looked up): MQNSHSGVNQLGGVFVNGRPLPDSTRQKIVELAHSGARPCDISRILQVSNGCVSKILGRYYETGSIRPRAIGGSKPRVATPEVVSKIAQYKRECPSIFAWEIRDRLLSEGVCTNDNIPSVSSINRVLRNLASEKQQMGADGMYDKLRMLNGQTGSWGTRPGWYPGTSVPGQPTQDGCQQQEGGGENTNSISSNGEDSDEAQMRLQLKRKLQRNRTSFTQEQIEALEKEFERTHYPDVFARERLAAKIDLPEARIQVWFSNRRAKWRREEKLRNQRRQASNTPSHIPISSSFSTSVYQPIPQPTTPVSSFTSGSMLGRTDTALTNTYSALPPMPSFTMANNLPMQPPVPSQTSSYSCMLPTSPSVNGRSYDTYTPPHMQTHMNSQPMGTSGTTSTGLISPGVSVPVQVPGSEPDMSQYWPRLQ
Sequence of Transcription factor Sp1 (Homo sapiens) (P08047 whole entry, looked up): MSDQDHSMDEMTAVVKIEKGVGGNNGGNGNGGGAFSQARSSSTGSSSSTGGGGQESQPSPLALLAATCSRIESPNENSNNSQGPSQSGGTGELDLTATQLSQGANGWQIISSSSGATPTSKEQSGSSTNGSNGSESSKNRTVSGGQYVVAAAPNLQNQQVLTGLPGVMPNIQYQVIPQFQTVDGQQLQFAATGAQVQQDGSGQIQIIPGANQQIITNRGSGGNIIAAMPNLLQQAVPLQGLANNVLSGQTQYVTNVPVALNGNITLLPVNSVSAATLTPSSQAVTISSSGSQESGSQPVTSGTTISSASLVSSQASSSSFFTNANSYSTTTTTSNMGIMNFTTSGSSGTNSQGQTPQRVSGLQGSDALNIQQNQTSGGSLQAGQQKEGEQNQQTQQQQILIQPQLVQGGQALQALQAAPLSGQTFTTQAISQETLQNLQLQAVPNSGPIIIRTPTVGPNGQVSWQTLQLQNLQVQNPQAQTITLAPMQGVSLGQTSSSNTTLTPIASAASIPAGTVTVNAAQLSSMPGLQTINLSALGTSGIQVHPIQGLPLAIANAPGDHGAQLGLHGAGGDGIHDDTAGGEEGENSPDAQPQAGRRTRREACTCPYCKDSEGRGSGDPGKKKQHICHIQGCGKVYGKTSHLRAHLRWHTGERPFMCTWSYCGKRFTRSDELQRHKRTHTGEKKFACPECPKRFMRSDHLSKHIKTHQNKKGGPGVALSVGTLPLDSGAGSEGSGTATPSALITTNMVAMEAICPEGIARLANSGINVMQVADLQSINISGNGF

Take `Cc1ccc(C2OC[C@@H]3OC(c4ccc(C)cc4)O[C@H]([C@H](O)CO)[C@@H]3O2)cc1` (some centres undefined): the call in experiment [1], in experiment [3], in experiment [4], in experiment [5], in [6] and in experiment [7] was inactive. The result in [8], in [9], in [10], in experiment [11], in experiment [12] and in [13] was inactive. The outcome in experiment [14] and in experiment [15] was inactive. In addition, in [2], the AC50 is 12.9 µM (active).
Turning to `CN(C)c1ccc(C(=N)c2ccc(N(C)C)cc2)cc1`, the AC50 in [1] was 3.16 µM (active); in experiment [2], 5.82 µM (active); in experiment [4] it was 1.28 µM (active); in experiment [10], 9.76 µM (active); in experiment [14], 1.21 µM (active). Also, the compound was called inactive in experiment [3], in experiment [5], in [6], in experiment [7], in experiment [8] and in experiment [9]. Further, the outcome in [11], in [12] and in experiment [16] was inactive.
On to `O=C(C=Cc1ccccc1)OCc1ccccc1`, for which the outcome in experiment [1], in experiment [3], in experiment [4], in experiment [5], in [6] and in experiment [7] was inactive. The compound was classed as inactive in experiment [8], in [9], in experiment [10], in [11], in experiment [12] and in [16]. Further, the result in experiment [14] was inactive. Moreover, in experiment [2], the AC50 is 13.2 µM (active).
As for `CCOC(F)(F)C(F)(F)C(F)(F)C(F)(F)F`, the result in experiment [1], in [2], in experiment [3], in experiment [4], in [5] and in experiment [6] was inactive. The compound was classed as inactive in experiment [7], in experiment [8], in [9], in [10], in experiment [11] and in [12]. Further, the call in experiment [13], in experiment [14] and in experiment [15] was inactive.
With `CCCNC(=O)NS(=O)(=O)c1ccc(Cl)cc1`, the compound was classed as inactive in [1], in experiment [2], in [3], in experiment [4], in [5] and in experiment [6]. The outcome in experiment [7], in [8], in experiment [9], in experiment [10], in experiment [12] and in [13] was inactive. Further, the compound was classed as inactive in experiment [16], in experiment [14], in [17] and in experiment [15].
